Reference: PubChem BioAssay AID1159580 (chemical genetic matrix, 2015)
Among all 5,500 compounds or so, about 2,000 (36%) were called active. About 18% were inconclusive and are not listed. Some of the results follow. Unmarked numbers belong to inactive results. No stated cut-off is given here; in the data, active means normalized growth mostly below about 0.91 (no sharp cut-off); inconclusive means no clear call, values can overlap the other calls; inactive means mostly above about 0.92.

Experiment: chemical genetic growth profiling, strain panel (AID 1159580);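 further: tested at 20 µM; growth read once vehicle control cultures reached saturation at 30 °C; 1 = growth at the plate median or of vehicle wells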
Settings: growth OD
[1] = S. cerevisiae deletion strains, locus YAL013W, strain DEP1, stronger effect = lower value
[2] = S. cerevisiae deletion strains, locus YDR150W, strain NUM1, stronger effect = lower value
[3] = S. cerevisiae deletion strains, locus YGR229C, strain SMI1, stronger effect = lower value
[4] = S. cerevisiae deletion strains, locus YHR030C, strain SLT2, stronger effect = lower value
[5] = S. cerevisiae deletion strains, locus YJR075W, strain HOC1, stronger effect = lower value
[6] = S. cerevisiae deletion strains, locus YNL322C, strain KRE1, stronger effect = lower value
[7] = S. cerevisiae deletion strains, locus YPL055C, strain LGE1, stronger effect = lower value
[8] = S. cerevisiae deletion strains, locus YPL241C, strain CIN2, stronger effect = lower value
[9] = S. cerevisiae deletion strains, locus YAL040C, strain CLN3, stronger effect = lower value
[10] = S. cerevisiae deletion strains, locus YCL061C, strain MRC1 (second series), stronger effect = lower value
[11] = S. cerevisiae deletion strains, locus YDR363W, strain ESC2, stronger effect = lower value
[12] = S. cerevisiae deletion strains, locus YER002W, strain NOP16, stronger effect = lower value
[13] = S. cerevisiae deletion strains, locus YMR307W, strain GAS1, stronger effect = lower value
[14] = S. cerevisiae deletion strains, locus YNL128W, strain TEP1, stronger effect = lower value
[15] = S. cerevisiae deletion strains, locus YNL175C, strain NOP13, stronger effect = lower value
[16] = S. cerevisiae deletion strains, locus YNL197C, strain WHI3, stronger effect = lower value
[17] = S. cerevisiae deletion strains, locus YNL224C, strain SQS1, stronger effect = lower value
[18] = S. cerevisiae deletion strains, locus YOR083W, strain WHI5 (second series), stronger effect = lower value

In the case of CCOC(=O)c1cnc2cc(C)nn2c1C, the normalized growth [1] is reported as 0.994, the normalized growth (S. cerevisiae deletion strains, locus YBR229C, strain ROT2, stronger effect = lower value) is reported as 0.994 and the normalized growth (S. cerevisiae deletion strains, locus YCL061C, strain MRC1, stronger effect = lower value) is reported as 0.999. The normalized growth (S. cerevisiae deletion strains, locus YDL101C, strain DUN1, stronger effect = lower value) was 0.997, the normalized growth [2] was 0.964 and the normalized growth (S. cerevisiae deletion strains, locus YEL061C, strain CIN8, stronger effect = lower value) was 0.997. For the same compound, the normalized growth (S. cerevisiae deletion strains, locus YGR078C, strain PAC10, stronger effect = lower value) was 1, the normalized growth [3] was 0.983 and the normalized growth [4] was 0.986. For the same compound, the normalized growth (S. cerevisiae deletion strains, locus YHR087W, strain rtc3, stronger effect = lower value) was 1.01, the normalized growth (S. cerevisiae deletion strains, locus YJL187C, strain SWE1, stronger effect = lower value) was 1.01 and the normalized growth (S. cerevisiae deletion strains, locus YJR043C, strain POL32, stronger effect = lower value) was 1.01. For the same compound, the normalized growth [5] was 0.998, the normalized growth (S. cerevisiae deletion strains, locus YKL190W, strain CNB1, stronger effect = lower value) was 0.992 and the normalized growth (S. cerevisiae deletion strains, locus YLR039C, strain RIC1, stronger effect = lower value) was 0.987. It also gave a normalized growth (S. cerevisiae deletion strains, locus YLR058C, strain SHM2 (second series), stronger effect = lower value) of 1, a normalized growth (S. cerevisiae deletion strains, locus YLR085C, strain ARP6, stronger effect = lower value) of 0.944 and a normalized growth (S. cerevisiae deletion strains, locus YLR262C, strain YPT6, stronger effect = lower value) of 0.99. It also gave a normalized growth (S. cerevisiae deletion strains, locus YML094W, strain GIM5, stronger effect = lower value) of 0.953, a normalized growth (S. cerevisiae deletion strains, locus YMR219W, strain ESC1, stronger effect = lower value) of 0.991 and a normalized growth (S. cerevisiae deletion strains, locus YMR263W, strain SAP30, stronger effect = lower value) of 1. The normalized growth (S. cerevisiae deletion strains, locus YNL298W, strain CLA4 (second series), stronger effect = lower value) was 0.996, the normalized growth [6] was 0.994 and the normalized growth (S. cerevisiae deletion strains, locus YNR030W, strain Alg12, stronger effect = lower value) was 0.981. For the same compound, the normalized growth (S. cerevisiae deletion strains, locus YOL006C, strain TOP1, stronger effect = lower value) was 0.965, the normalized growth [7] was 0.909 and the normalized growth [8] was 0.956. For the same compound, the normalized growth (S. cerevisiae deletion strains, locus YPR135W, strain CTF4, stronger effect = lower value) was 1.01 and the normalized growth (S. cerevisiae strains, strain wild type, stronger effect = lower value) was 0.991.

CCCCNc1c(C(=O)OCC)c(C)nc2c1cnn2CC showed a normalized growth [9] of 0.933, a normalized growth [10] of 0.998 and a normalized growth [2] of 0.999. It also gave a normalized growth [11] of 1.01, a normalized growth [12] of 0.998 and a normalized growth [3] of 1.01. For the same compound, the normalized growth [5] was 1.01, the normalized growth [13] was 0.998 and the normalized growth [14] was 0.959. The normalized growth [15] was 0.941, the normalized growth [16] was 0.947 and the normalized growth [17] was 0.951. For the same compound, the normalized growth [6] was 1, the normalized growth [18] was 0.845 (active) and the normalized growth [7] was 1.01. For the same compound, the normalized growth [8] was 0.993.

For CCOC(=O)c1cnc2c(cnn2CC)c1NN=C(C)C, the normalized growth [1] was 0.918, the normalized growth [9] was 1.01 and the normalized growth [10] was 0.943 (active). For the same compound, the normalized growth [11] was 0.918, the normalized growth [12] was 0.959 and the normalized growth [3] was 0.76 (active). The normalized growth [13] was 0.856 (active), the normalized growth (S. cerevisiae deletion strains, locus YNL153C, strain GIM3, stronger effect = lower value) was 0.909 and the normalized growth [15] was 0.961. The normalized growth [16] was 0.976, the normalized growth [17] was 0.97 and the normalized growth [18] was 0.844 (active). The normalized growth [7] was 0.966 and the normalized growth [8] was 0.964.

With CCN(CC)CC#CCOC(=O)C(O)(c1ccccc1)C1CCCCC1 (stereo not given) the normalized growth [1] was 1, the normalized growth [9] was 1 and the normalized growth [10] was 1. For the same compound, the normalized growth [2] was 1, the normalized growth [11] was 1.01 and the normalized growth [12] was 1.06. For the same compound, the normalized growth [4] was 0.985, the normalized growth (S. cerevisiae deletion strains, locus YHR079C, strain IRE1, stronger effect = lower value) was 0.996 and the normalized growth (S. cerevisiae deletion strains, locus YJL095W, strain BCK1, stronger effect = lower value) was 1.05. For the same compound, the normalized growth (S. cerevisiae deletion strains, locus YJR066W, strain TOR1, stronger effect = lower value) was 0.927, the normalized growth (S. cerevisiae deletion strains, locus YLR113W, strain HOG1, stronger effect = lower value) was 1.04 and the normalized growth [14] was 1.11 [resistant] (active). It also gave a normalized growth [15] of 1.06, a normalized growth (S. cerevisiae deletion strains, locus YNL183C, strain NPR1, stronger effect = lower value) of 0.96 and a normalized growth [16] of 1.05. For the same compound, the normalized growth [17] was 1.02, the normalized growth [18] was 0.998 and the normalized growth (S. cerevisiae deletion strains, locus YOR231W, strain MKK1, stronger effect = lower value) was 0.989. It also gave a normalized growth [7] of 1, a normalized growth [8] of 1 and a normalized growth (S. cerevisiae deletion strains, locus YPL256C, strain CLN2, stronger effect = lower value) of 1.
